We go through 38 compounds from PubChem BioAssay (NCI).

Structures are written as SMILES. Values joined by “and” are separate entries in the source; they are usually repeats but may differ in a detail not shown here. Identical values can stand only once. The panel holds about 83,000 compounds, 20% with a hit somewhere; the sample as a whole holds those more often.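 Cell lines were cultured in 96-well plates, exposed to a single compound concentration, and assessed for percent growth 48 hours later.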 A number with no mark means an inactive call. Active and inactive are the calls of the source. Rule for the calls: active = growth percent below 10; inactive = the rest.

The subject of this assay is MDA-MB-468 breast. Description: NCI-60 one-dose screen, 48 h (100 = growth as untreated, 0 = no growth, -100 = all killed). As to conditions: 10 µM unless noted.

As for `O=C1/C(=C/C=C/c2ccco2)SC(=S)N1C1CCCCC1`, the growth is 43.4%.

`O=C1OCC2=C1C(c1cccc(Br)c1)c1cc3c(cc1N2CCO)OCCO3` (stereo not drawn): the growth is 24.7%.

For `Cc1nnc(-n2c(O)cc(=O)n(-c3ccccc3)c2=S)nc1/C=C/c1ccc(N(C)C)cc1`, the growth is 25.8%.

Consider `CCN(CC)CC(=O)Nc1c(C)cc(C(=O)NN)cc1C`, for which the growth was 107%.

In the case of `CCc1ccc(NC(=O)N[C@@H](Cc2cccc(C)c2)C(=O)N[C@@H]2C(=O)N3CCC[C@H]3C(=O)N3CCCC[C@H]3C(=O)N[C@@H](CO)C(=O)N3C[C@H](C)C[C@H]3C(=O)O[C@H]2C)c(F)c1`, the growth is -14.2% (active).

For the compound `O=C1CCCc2nc(Nc3ccc(S(=O)(=O)Nc4ccc([N+](=O)[O-])cc4)cc3)ncc21`, the growth was 99.8%.

On to `Nc1ccc(Sc2ccc3c4c2cccc4c(=O)n2c4ccccc4nc32)cc1`, for which the growth was 43.5%.

Take `Nc1ccc(-c2nnc(SCc3ccc(O)c4ncccc34)n2-c2ccccc2)cc1`: the growth is 9.01% (active).

On to `Clc1ccc(CCC(Cn2ccnc2)Sc2c(Cl)cccc2Cl)cc1` (stereo not drawn), for which the growth was 36.9%.

`Cc1[nH]c2ccccc2c1/C=N/Nc1ncnc2sc3c(c12)CCN(CC(=O)OC(C)(C)C)C3`: the growth is 47.5%.

With `CS(=O)(=O)c1nccc(-c2c(-c3ccc(F)c(OCCc4ccc(F)cc4)c3)nc3sccn23)n1`, the growth was -52.2% (active).

On to `O=C(/C=C/c1cc2ccccc2[nH]c1=O)c1ccc(Cl)cc1`, for which the growth is 15.4%.

As for `COC(=O)c1c2c(c(C)[n+]([O-])c1C)C(=O)C(NCc1ccc(F)c(F)c1)=CC2=O`, the growth is -26.1% (active).

For the compound `COc1cc(C(=O)/C=C/c2sc(Cl)nc2Cl)cc(OC)c1OC`, the growth is -50.9% (active).

Consider `NC1=NC2(CCCC2)N(c2ccc(S(=O)(=O)Nc3nccs3)cc2)C(N)=N1`, for which the growth was 90.7%.

Consider `O=C(NCCN1CCOCC1)Nc1ccc(-c2cc3c(Nc4ccc(Oc5cccc(C(F)(F)F)c5)c(Cl)c4)ncnc3s2)cc1`, for which the growth was -28.3% (active).

Turning to `CCCCNC(=O)Oc1ccc(/C(=C(\C)c2ccccc2)c2ccc(OCCN3CCCCC3)cc2)cc1`, the growth is 66.8%.

As for `Cn1nnnc1-c1ccc(N)cc1`, the growth was 117%.

Consider `Cc1ccc2c(-n3nc(C#N)c(C#N)c3N)cc(=O)[nH]c2c1`, for which the growth was 92.6%.

For the compound `N#Cc1c(-c2ccc(C(F)(F)F)cc2)c(F)c(NCCC2CCC(O)C2)n2c1nc1ccccc12` (stereo not drawn), the growth is 64.2%.

Consider `Nc1c(C(=O)Nc2ccccc2)sc2nc3c(cc12)C(=O)CCC3`, for which the growth was 4.62% (active).

On to `C=C1C(=O)O[C@H]2[C@H]1CC/C(Cn1cc(-c3cccc(Cl)c3)nn1)=C\CC[C@@]1(C)O[C@@H]21`, for which the growth was -66.1% (active).

On to `O=C(Nc1ccncc1)C(=O)c1cn(S(=O)(=O)c2cc(Cl)cc(Cl)c2)c2ccccc12`, for which the growth was 41.6%.

`Cc1nn(-c2ccccc2)c2nc3nc4c(c(N)c3c(-c3ccc(Cl)cc3)c12)CCCC4`: the growth is 104%.

Consider `COc1ccc(/C=C(\C#N)c2ccc([N+](=O)[O-])cc2)c2ccccc12`, for which the growth is 84.7%.

Regarding `Cc1cccc2ccccc12`, the growth is 103%.

For `COCCN1CCN(Cc2ccc(-c3n[nH]c4c3C(=O)c3c(NC(=O)NN5CCOCC5)cccc3-4)cc2)CC1`, the growth is -45.1% (active).

As for `COc1ccccc1C1=C(Br)C(=O)c2nc(C)ccc2C1=O`, the growth was 107%.

For the compound `Nc1ccc(C2=NN(c3ccccc3)C(c3ccc(Cl)cc3)C2)cc1` (stereo not drawn), the growth was 62.6%.

Turning to `CCOC(=O)c1cnc2c(C)cc(C)cc2c1NCCCN(C)C`, the growth was 16.5%.

Regarding `C#Cc1cc2c(N)c(C(=O)c3cc(OC)c(OC)c(OC)c3)[nH]c2cc1OC`, the growth was 9.88% (active).

As for `CS(=O)(=O)Nc1ccc(Nc2c3ccccc3nc3cc(N)ccc23)cc1`, the growth is -52.9% (active).

Consider `CCC(=O)Oc1ccc(OCc2ccccc2)cc1`, for which the growth is 104% and 118%.

In the case of `FC(F)(F)c1ccc2c(c1)Sc1ccccc1N2`, the growth was 102%.

For the compound `NC(=S)N/N=C1\CCCC(C(F)(F)F)C1` (stereo not drawn), the growth was 31.3%.

In the case of `CS(=O)(=O)c1ccc(Nc2nc(N[C@H]3CCCC[C@H]3N)nc3cc[nH]c(=O)c23)cc1`, the growth is -75.2% (active).

As to `Cl.Fc1c[c-]c(-c2ccccn2)c(F)c1.[Pt].c1ccc([PH+](CC[PH+](c2ccccc2)c2ccccc2)c2ccccc2)cc1`, the growth is -79.2% (active).

Turning to `O=C1Nc2ccccc2C1=NC1CCCCC1`, the growth was 102%.
